ChEMBL document CHEMBL1961873, “Compounds: GSK PKIS; Assays: Nanosyn kinase panel” (2012)

How the values were obtained:
[1] = biological target: T1, Ephrin type-B receptor 2 (Homo sapiens) (UniProt P29323); settings: at 1 µM
T1 sequence (whole entry): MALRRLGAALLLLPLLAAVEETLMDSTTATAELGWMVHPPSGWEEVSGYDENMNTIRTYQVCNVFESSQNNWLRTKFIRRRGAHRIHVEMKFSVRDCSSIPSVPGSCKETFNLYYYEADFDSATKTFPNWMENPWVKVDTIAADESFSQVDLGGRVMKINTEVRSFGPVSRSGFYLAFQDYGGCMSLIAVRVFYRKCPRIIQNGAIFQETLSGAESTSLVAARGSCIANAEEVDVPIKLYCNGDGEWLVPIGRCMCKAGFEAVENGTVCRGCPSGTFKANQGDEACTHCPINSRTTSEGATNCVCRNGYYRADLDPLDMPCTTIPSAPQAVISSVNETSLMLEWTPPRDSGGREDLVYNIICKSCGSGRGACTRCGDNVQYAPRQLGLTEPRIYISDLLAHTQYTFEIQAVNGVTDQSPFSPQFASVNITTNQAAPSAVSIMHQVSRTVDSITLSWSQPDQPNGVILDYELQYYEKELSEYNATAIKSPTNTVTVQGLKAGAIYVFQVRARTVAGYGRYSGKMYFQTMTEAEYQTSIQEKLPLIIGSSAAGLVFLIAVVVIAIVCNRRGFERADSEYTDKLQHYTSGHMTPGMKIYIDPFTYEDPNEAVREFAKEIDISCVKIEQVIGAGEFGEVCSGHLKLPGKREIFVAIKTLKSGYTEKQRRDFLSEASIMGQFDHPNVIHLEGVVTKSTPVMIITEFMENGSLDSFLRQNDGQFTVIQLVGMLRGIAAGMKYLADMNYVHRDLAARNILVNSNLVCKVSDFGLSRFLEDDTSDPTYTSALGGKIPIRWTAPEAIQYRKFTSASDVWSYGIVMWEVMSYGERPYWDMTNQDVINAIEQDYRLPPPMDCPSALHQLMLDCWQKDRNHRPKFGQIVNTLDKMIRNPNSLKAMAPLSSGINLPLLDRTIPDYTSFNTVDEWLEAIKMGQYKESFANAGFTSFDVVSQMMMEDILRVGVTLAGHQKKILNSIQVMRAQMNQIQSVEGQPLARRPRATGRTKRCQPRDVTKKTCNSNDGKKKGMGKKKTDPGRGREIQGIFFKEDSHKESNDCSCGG

[2] = biological target: T2, Ephrin type-B receptor 3 (Homo sapiens) (UniProt P54753); settings: at 0.1 µM
T2 sequence (whole entry): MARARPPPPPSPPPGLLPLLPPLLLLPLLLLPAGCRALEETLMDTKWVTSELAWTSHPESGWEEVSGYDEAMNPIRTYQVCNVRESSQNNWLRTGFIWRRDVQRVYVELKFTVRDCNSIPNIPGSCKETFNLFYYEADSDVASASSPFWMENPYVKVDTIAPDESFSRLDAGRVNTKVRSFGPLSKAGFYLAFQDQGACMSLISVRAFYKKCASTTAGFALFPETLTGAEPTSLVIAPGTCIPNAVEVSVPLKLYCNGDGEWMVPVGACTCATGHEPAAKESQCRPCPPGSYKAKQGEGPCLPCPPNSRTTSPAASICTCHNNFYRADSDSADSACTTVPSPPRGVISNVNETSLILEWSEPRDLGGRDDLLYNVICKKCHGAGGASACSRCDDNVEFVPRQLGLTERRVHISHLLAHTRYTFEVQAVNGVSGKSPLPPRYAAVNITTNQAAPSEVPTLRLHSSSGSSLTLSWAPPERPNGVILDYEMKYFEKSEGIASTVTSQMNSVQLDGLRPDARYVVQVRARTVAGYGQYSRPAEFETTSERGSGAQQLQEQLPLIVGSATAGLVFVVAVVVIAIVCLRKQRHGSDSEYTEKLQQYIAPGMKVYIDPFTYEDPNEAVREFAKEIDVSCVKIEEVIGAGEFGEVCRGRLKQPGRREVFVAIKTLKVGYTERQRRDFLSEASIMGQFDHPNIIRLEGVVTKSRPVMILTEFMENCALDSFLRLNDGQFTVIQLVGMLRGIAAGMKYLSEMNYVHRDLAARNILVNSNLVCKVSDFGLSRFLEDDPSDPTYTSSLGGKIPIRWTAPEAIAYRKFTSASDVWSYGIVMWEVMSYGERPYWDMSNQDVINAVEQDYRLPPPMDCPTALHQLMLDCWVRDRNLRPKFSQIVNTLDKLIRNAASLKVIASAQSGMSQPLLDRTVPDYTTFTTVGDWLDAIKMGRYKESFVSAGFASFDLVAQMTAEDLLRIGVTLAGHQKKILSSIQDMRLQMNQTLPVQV

[3] = biological target: T2, Ephrin type-B receptor 3 (Homo sapiens); settings: at 1 µM
[4] = biological target: T3, Ephrin type-B receptor 4 (Homo sapiens) (UniProt P54760); settings: at 0.1 µM
T3 sequence (whole entry): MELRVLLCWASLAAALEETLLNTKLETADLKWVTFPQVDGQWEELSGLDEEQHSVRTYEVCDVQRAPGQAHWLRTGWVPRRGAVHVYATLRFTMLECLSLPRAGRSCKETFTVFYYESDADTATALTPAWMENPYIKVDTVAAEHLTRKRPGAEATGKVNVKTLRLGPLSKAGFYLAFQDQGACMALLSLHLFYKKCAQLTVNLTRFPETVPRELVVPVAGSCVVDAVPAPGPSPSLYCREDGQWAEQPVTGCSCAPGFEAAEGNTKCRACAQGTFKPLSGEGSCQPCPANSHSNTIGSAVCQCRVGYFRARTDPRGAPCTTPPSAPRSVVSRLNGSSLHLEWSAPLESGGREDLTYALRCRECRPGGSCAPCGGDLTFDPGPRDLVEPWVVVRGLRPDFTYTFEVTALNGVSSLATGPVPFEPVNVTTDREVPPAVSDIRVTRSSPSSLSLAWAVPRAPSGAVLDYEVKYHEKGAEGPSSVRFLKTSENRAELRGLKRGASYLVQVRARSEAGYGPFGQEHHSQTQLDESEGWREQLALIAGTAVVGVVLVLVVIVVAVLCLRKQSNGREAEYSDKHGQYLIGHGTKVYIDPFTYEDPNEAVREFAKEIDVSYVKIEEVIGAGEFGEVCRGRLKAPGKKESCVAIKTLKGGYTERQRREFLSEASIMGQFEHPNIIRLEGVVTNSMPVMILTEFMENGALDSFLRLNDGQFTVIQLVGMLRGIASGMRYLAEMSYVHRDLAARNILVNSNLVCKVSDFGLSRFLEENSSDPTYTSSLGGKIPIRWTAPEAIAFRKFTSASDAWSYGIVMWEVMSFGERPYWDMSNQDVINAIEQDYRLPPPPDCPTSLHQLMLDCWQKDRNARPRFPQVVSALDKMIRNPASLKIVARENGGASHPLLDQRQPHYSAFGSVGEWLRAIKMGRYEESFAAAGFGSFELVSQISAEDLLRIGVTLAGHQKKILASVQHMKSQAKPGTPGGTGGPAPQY

[5] = biological target: T3, Ephrin type-B receptor 4 (Homo sapiens); settings: at 1 µM
[6] = biological target: Receptor tyrosine-protein kinase erbB-2 (Homo sapiens) (UniProt P04626); settings: at 0.1 µM
[7] = biological target: Receptor tyrosine-protein kinase erbB-2 (Homo sapiens) (UniProt P04626); settings: at 1 µM
[8] = biological target: Receptor tyrosine-protein kinase erbB-4 (Homo sapiens) (UniProt Q15303); settings: at 0.1 µM
[9] = biological target: Receptor tyrosine-protein kinase erbB-4 (Homo sapiens) (UniProt Q15303); settings: at 1 µM
[10] = biological target: Tyrosine-protein kinase Fer (Homo sapiens) (UniProt P16591); settings: at 0.1 µM;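 further: reported figures are averaged percent inhibition of FER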
Chain of Tyrosine-protein kinase Fer (Homo sapiens) (P16591 whole entry, looked up): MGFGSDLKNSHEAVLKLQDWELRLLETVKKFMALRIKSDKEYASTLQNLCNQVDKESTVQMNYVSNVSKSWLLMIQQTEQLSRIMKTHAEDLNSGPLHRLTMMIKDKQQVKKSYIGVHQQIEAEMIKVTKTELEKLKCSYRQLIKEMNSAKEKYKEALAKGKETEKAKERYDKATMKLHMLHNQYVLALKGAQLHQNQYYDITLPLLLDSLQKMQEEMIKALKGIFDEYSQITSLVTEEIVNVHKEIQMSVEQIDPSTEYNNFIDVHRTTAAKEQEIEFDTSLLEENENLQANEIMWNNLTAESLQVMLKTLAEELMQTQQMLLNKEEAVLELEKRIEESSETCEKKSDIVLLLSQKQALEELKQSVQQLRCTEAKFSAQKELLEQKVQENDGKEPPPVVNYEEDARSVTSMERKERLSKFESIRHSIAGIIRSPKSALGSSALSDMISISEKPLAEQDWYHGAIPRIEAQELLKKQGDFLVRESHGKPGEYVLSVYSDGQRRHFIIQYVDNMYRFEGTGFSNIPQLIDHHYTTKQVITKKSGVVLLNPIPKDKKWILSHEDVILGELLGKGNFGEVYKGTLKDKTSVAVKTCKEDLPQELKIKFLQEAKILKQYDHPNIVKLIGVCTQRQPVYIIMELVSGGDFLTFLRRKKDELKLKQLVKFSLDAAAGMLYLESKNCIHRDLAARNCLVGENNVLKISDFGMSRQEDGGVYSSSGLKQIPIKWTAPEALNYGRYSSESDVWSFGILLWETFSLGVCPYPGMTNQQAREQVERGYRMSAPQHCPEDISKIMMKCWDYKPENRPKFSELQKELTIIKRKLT

Chain of Receptor tyrosine-protein kinase erbB-2 (Homo sapiens) (P04626 whole entry): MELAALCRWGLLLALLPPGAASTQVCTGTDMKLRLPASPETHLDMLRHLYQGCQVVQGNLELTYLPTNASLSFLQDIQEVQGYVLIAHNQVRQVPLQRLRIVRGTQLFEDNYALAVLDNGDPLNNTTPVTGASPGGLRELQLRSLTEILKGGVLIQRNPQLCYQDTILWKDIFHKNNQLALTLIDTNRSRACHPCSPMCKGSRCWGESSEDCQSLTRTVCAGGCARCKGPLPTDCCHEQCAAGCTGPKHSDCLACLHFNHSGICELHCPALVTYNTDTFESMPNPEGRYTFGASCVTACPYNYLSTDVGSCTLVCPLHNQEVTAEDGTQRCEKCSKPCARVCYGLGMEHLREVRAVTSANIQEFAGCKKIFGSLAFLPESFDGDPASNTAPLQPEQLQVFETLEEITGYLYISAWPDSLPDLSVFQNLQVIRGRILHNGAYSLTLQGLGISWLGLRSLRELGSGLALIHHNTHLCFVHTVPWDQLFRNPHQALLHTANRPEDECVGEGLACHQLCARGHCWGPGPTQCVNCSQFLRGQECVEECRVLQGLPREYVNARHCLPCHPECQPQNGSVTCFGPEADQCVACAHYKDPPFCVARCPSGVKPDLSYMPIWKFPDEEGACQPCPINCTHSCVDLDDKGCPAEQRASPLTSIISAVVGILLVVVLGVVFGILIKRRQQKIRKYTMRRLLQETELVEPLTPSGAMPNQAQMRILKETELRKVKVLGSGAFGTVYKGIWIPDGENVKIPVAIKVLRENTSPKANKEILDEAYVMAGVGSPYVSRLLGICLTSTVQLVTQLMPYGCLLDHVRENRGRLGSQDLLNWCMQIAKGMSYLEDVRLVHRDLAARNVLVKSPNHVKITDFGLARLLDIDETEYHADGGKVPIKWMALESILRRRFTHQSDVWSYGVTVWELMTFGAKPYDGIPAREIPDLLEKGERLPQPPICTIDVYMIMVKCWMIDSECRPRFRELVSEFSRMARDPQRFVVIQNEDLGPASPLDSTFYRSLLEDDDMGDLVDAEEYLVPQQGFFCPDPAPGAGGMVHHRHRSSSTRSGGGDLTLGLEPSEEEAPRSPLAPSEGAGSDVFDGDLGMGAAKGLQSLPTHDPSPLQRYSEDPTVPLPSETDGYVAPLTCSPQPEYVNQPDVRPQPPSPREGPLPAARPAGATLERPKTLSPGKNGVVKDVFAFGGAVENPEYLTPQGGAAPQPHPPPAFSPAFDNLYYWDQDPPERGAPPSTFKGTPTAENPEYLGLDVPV
Chain of Receptor tyrosine-protein kinase erbB-4 (Homo sapiens) (Q15303 whole entry): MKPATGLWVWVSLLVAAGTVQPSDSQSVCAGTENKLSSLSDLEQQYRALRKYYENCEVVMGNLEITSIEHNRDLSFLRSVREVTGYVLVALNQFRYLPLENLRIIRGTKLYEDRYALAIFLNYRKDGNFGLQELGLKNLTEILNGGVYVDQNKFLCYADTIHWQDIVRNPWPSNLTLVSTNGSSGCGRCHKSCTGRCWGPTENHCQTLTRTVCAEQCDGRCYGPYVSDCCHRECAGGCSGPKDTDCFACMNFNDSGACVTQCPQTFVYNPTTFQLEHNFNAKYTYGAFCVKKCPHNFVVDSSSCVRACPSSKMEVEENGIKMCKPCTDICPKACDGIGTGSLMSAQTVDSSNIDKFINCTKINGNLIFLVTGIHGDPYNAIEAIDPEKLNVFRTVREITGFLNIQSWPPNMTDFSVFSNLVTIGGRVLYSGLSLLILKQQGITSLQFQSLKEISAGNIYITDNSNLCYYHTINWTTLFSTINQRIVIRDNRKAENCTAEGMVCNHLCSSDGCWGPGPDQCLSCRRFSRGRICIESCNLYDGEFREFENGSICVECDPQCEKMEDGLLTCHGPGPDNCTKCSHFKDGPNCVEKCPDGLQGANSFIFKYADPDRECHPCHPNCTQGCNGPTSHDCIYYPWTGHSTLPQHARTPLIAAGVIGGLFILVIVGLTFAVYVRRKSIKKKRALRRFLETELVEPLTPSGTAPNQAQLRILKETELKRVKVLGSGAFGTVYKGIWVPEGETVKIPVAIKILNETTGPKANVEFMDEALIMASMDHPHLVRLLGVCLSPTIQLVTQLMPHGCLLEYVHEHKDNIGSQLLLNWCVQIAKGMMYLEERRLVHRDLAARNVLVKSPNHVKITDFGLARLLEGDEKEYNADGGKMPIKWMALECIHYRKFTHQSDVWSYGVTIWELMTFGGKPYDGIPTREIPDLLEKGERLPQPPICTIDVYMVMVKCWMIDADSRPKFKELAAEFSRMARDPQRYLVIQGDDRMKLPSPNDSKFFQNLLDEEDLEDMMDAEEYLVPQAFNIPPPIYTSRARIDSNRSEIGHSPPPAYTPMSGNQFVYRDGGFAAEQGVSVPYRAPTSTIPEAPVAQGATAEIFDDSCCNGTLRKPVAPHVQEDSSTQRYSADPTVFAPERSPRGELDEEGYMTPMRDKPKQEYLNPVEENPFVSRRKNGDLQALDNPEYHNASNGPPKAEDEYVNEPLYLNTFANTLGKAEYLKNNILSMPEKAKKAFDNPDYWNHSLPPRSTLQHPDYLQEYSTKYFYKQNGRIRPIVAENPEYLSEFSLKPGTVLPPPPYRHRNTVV

Row | SMILES | inhibition [1] [%] | inhibition [2] [%] | inhibition [3] [%] | inhibition [4] [%] | inhibition [5] [%] | inhibition [6] [%] | inhibition [7] [%] | inhibition [8] [%] | inhibition [9] [%] | inhibition [10] [%]
1 | CCN1CCC(CC(=O)Nc2n[nH]c3nc(-c4cccs4)c(Br)cc23)CC1 | 1.96 | -2.11 | -3.61 | -1.44 | -2.19 | -4.26 | -1.56 | -5.1 | -7.08 | 0.22
2 | COc1cccc(-n2ncc3c(N/N=C/c4cccc(F)c4)ncnc32)c1 | 4.03 | 0.95 | -0.77 | -0.91 | 0.63 | 1.57 | -0.99 | 1.08 | 2.68 | 2.76
3 | NCc1ccc(-c2nc(-c3ccc(Cl)c(O)c3)c(-c3ccncc3)[nH]2)cc1 | 8.63 | 5.47 | 12.8 | 3.82 | 9.77 | -0.58 | -0.9 | 11.1 | 28.9 | 0.8
4 | c1cnn2ncc(-c3ccnc(Nc4ccc5c(c4)OCCO5)n3)c2c1 | 29.4 | 3.36 | 6.8 | 3.69 | 12.5 | 1.94 | 2.67 | 8.29 | 12.4 | 10.7
5 | Fc1cccc(COc2ccc(Nc3ncnc4cc(-c5ccc[nH]5)sc34)cc2Cl)c1 | 6.05 | 0.75 | -2.49 | -1.44 | -2.14 | 0.71 | 15.2 | 36.5 | 68.5 | 1.94
6 | Nc1ncnc2occ(-c3ccc(NC(=O)Nc4cc(C(F)(F)F)cc(C(F)(F)F)c4)cc3)c12 | 68.2 | 6.66 | 27.9 | 9.24 | 41.4 | -1.28 | -3.43 | 9.75 | 5.89 | 1.71
7 | CS(=O)(=O)CCNCc1ccc(-c2ccc3ncnc(Nc4ccc(OCc5ccccc5)c(Cl)c4)c3c2)o1 | 11.5 | -0.46 | 2.9 | 1.93 | 2.4 | 21.5 | 69.5 | 59.8 | 88.1 | 4.02
8 | O=C1NC(=O)C(N2CCc3ccccc32)=C1c1ccc(Cl)cc1 | 12.6 | 7.43 | 6.04 | 3.92 | 1.54 | 0.97 | -4.09 | 8.85 | 24 | 2.88
9 | Cc1nnc(-c2ccc(C)c(-c3ccc(C(=O)Nc4cccc(C#N)c4)cc3)c2)o1 | 8.63 | 4.01 | 4.32 | 1.3 | 1.73 | 2.71 | 2.09 | 11 | 16.2 | 2
10 | CC(C)=Cc1cccc2c1/C(=N/Nc1ccc(S(N)(=O)=O)cc1)C(=O)N2 | 5.84 | 2.65 | -0.21 | 1.72 | 2.38 | 0.59 | 4.72 | 5.98 | 4.74 | 3.57
11 | [O-][S+]1CCN(Cc2ccc(-c3ccc4ncnc(Nc5ccc(OCc6ccccc6)c(F)c5)c4c3)o2)CC1 | -0.23 | 3.15 | 1.61 | 0.35 | 2.22 | 20.4 | 75.1 | 68.7 | 88.7 | 3.77
12 | O=C1NC(=O)C(c2cccc(Cl)c2)=C1Nc1ccc(O)c(Cl)c1 | -8.35 | 2.73 | -5.14 | 1.15 | -0.03 | 0.29 | -5.89 | 5.49 | 6.06 | 3.79
13 | CS(=O)(=O)CCNCc1nc(-c2ccc3ncnc(Nc4ccc(F)c(Cl)c4)c3c2)cs1 | 22.5 | 6.15 | 9.44 | 1.4 | 8.6 | 7.41 | 34.5 | 46.6 | 83.1 | 1.44
14 | Cn1cc(C=C2C(=O)Nc3cccnc32)c2ccccc21 | 12 | 4.59 | -0.71 | 0.9 | 5.16 | 0.95 | 3.11 | 9.66 | 9.14 | 0.48
15 | COc1cc2ncn(-c3cc(O[C@@H](C)c4ccccc4Cl)c(C(N)=O)s3)c2cc1OC | 14.1 | 3.27 | 3.66 | 1.67 | 4.23 | 0.23 | 6.51 | 6.3 | 14.2 | 6.4
16 | O=C1NC(=O)C(c2ccc(Cl)cc2)=C1Nc1ccc(Cl)c(C(=O)O)c1 | 1.8 | -6.22 | -1.9 | -0.68 | -1.57 | -2.94 | -3.13 | -7.86 | -9.87 | 1.93
17 | CCCN1CCC(Oc2cc(Nc3nc(Nc4cccc(F)c4C(N)=O)c4cc[nH]c4n3)c(OC)cc2Cl)CC1 | 13.7 | 1.47 | -1.18 | -0.64 | 0.69 | 0.9 | 1.3 | 0.71 | 0.3 | 3.76
